Data taken from PubChem BioAssay AID1159580 (chemical genetic matrix, 2015).
The campaign covered roughly 5,500 compounds. About 2,000 (36%) were called active. Not shown: some 18% with an inconclusive outcome. No stated cut-off is given here; in the data, active means normalized growth mostly below about 0.91 (no sharp cut-off); inconclusive means no clear call, values can overlap the other calls; inactive means mostly above about 0.92. The list shows a part of the results.

Assay: chemical genetic growth profiling, strain panel (AID 1159580);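 further: tested at 20 µM; growth read once vehicle control cultures reached saturation at 30 °C; 1 = growth at the plate median or of vehicle wells; lower values mean less growth of the strain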
Settings: growth OD

Measured: normalized growth

CC(=O)NC(C(=O)O)C(C)(C)SN=O (centres undefined)
inactive: S. cerevisiae deletion strains, locus YJR043C, strain POL32, active compounds read low 0.995 | S. cerevisiae deletion strains, locus YJR075W, strain HOC1, active compounds read low 1.03 | S. cerevisiae deletion strains, locus YKL009W, strain mrt4, active compounds read low 0.957 | S. cerevisiae deletion strains, locus YKL068W, active compounds read low 0.99 | S. cerevisiae deletion strains, locus YKL085W, strain MDH1 (second series), active compounds read low 0.987 | S. cerevisiae deletion strains, locus YKL085W, strain MDH1, active compounds read low 0.987 | S. cerevisiae deletion strains, locus YKL160W, strain elf1, active compounds read low 0.996 | S. cerevisiae deletion strains, locus YKL190W, strain CNB1, active compounds read low 1.01 | S. cerevisiae deletion strains, locus YKR001C, strain vps1, active compounds read low 1 | S. cerevisiae deletion strains, locus YKR026C, strain gcn3, active compounds read low 0.989 | S. cerevisiae deletion strains, locus YKR091W, strain srl3, active compounds read low 0.986 | S. cerevisiae deletion strains, locus YLL001W, strain dnm1, active compounds read low 1 | S. cerevisiae deletion strains, locus YLL026W, active compounds read low 1 | S. cerevisiae deletion strains, locus YLL041C, strain sdh2, active compounds read low 0.99 | S. cerevisiae deletion strains, locus YLR027C, strain aat2, active compounds read low 1 | S. cerevisiae deletion strains, locus YLR039C, strain RIC1, active compounds read low 1 | S. cerevisiae deletion strains, locus YLR058C, strain SHM2, active compounds read low 1.01 | S. cerevisiae deletion strains, locus YLR102C, strain apc9, active compounds read low 0.993 | S. cerevisiae deletion strains, locus YLR221C, strain rsa3, active compounds read low 1 | S. cerevisiae deletion strains, locus YLR258W, strain gsy2, active compounds read low 0.994 | S. cerevisiae deletion strains, locus YLR262C, strain YPT6 (second series), active compounds read low 1.02 | S. cerevisiae deletion strains, locus YLR262C, strain YPT6, active compounds read low 1.01 | S. cerevisiae deletion strains, locus YLR268W, strain sec22, active compounds read low 1 | S. cerevisiae deletion strains, locus YLR320W, strain mms22, active compounds read low 0.972 | S. cerevisiae deletion strains, locus YLR330W, strain CHS5, active compounds read low 0.994 | S. cerevisiae deletion strains, locus YLR342W, strain FKS1 (second series), active compounds read low 1.01 | S. cerevisiae deletion strains, locus YLR342W, strain FKS1, active compounds read low 1.01 | S. cerevisiae deletion strains, locus YLR357W, strain rsc2, active compounds read low 0.989 | S. cerevisiae deletion strains, locus YLR370C, strain arc18, active compounds read low 0.991 | S. cerevisiae deletion strains, locus YLR371W, strain rom2, active compounds read low 0.984 | S. cerevisiae deletion strains, locus YLR384C, strain iki3, active compounds read low 0.974 | S. cerevisiae deletion strains, locus YLR418C, strain cdc73, active compounds read low 1.06 | S. cerevisiae deletion strains, locus YML016C, strain PPZ1, active compounds read low 1.01 | S. cerevisiae deletion strains, locus YML032C, strain rad52, active compounds read low 0.979 | S. cerevisiae deletion strains, locus YML120C, strain ndi1, active compounds read low 1 | S. cerevisiae deletion strains, locus YML124C, strain tub3, active compounds read low 0.993 | S. cerevisiae deletion strains, locus YMR058W, strain fet3, active compounds read low 0.993 | S. cerevisiae deletion strains, locus YMR078C, strain ctf18, active compounds read low 0.982 | S. cerevisiae deletion strains, locus YMR125W, strain sto1, active compounds read low 0.98 | S. cerevisiae deletion strains, locus YMR129W, active compounds read low 0.993 | S. cerevisiae deletion strains, locus YMR205C, strain PFK2, active compounds read low 1.01 | S. cerevisiae deletion strains, locus YMR223W, strain ubp8, active compounds read low 0.995 | S. cerevisiae deletion strains, locus YMR231W, strain pep5, active compounds read low 0.979 | S. cerevisiae deletion strains, locus YMR263W, strain SAP30, active compounds read low 1.03 | S. cerevisiae deletion strains, locus YMR307W, strain GAS1, active compounds read low 0.995 | S. cerevisiae deletion strains, locus YNL067W, strain RPL9B, active compounds read low 1.02 | S. cerevisiae deletion strains, locus YNL071W, strain lat1, active compounds read low 0.989 | S. cerevisiae deletion strains, locus YNL128W, strain TEP1, active compounds read low 1.03 | S. cerevisiae deletion strains, locus YNL153C, strain GIM3, active compounds read low 1.01 | S. cerevisiae deletion strains, locus YNL209W, strain ssb2, active compounds read low 0.993 | S. cerevisiae deletion strains, locus YNL233W, strain BNI4, active compounds read low 1.01 | S. cerevisiae deletion strains, locus YNL248C, strain rpa49, active compounds read low 0.994 | S. cerevisiae deletion strains, locus YNL250W, strain rad50, active compounds read low 0.989 | S. cerevisiae deletion strains, locus YNL271C, strain bni1, active compounds read low 1 | S. cerevisiae deletion strains, locus YNL298W, strain CLA4, active compounds read low 0.983 | S. cerevisiae deletion strains, locus YNL307C, strain MCK1, active compounds read low 1.01 | S. cerevisiae deletion strains, locus YNL322C, strain KRE1 (second series), active compounds read low 0.997 | S. cerevisiae deletion strains, locus YNL322C, strain KRE1, active compounds read low 1.01 | S. cerevisiae deletion strains, locus YNR049C, strain mso1, active compounds read low 0.981 | S. cerevisiae deletion strains, locus YNR052C, strain pop2, active compounds read low 0.991 | S. cerevisiae deletion strains, locus YOL006C, strain TOP1, active compounds read low 1.09 | S. cerevisiae deletion strains, locus YOL012C, strain htz1 0.758 | S. cerevisiae deletion strains, locus YOL147C, strain pex11, active compounds read low 0.995 | S. cerevisiae deletion strains, locus YOR001W, strain rrp6, active compounds read low 0.971 | S. cerevisiae deletion strains, locus YOR061W, strain CKA2, active compounds read low 1.01 | S. cerevisiae deletion strains, locus YOR069W, strain VPS5, active compounds read low 1 | S. cerevisiae deletion strains, locus YOR070C, strain gyp1, active compounds read low 0.979 | S. cerevisiae deletion strains, locus YOR080W, strain dia2, active compounds read low 0.994 | S. cerevisiae deletion strains, locus YOR083W, strain WHI5, active compounds read low 1 | S. cerevisiae deletion strains, locus YOR106W, strain vam3, active compounds read low 0.999 | S. cerevisiae deletion strains, locus YOR136W, strain idh2, active compounds read low 0.984 | S. cerevisiae deletion strains, locus YOR144C, strain elg1, active compounds read low 0.989 | S. cerevisiae deletion strains, locus YOR184W, strain ser1, active compounds read low 0.978 | S. cerevisiae deletion strains, locus YOR265W, strain rbl2, active compounds read low 0.991 | S. cerevisiae deletion strains, locus YOR270C, strain vph1, active compounds read low 0.982 | S. cerevisiae deletion strains, locus YOR290C, strain snf2, active compounds read low 0.981 | S. cerevisiae deletion strains, locus YOR316C, strain cot1, active compounds read low 0.989 | S. cerevisiae deletion strains, locus YPL051W, strain arl3, active compounds read low 0.987 | S. cerevisiae deletion strains, locus YPL055C, strain LGE1, active compounds read low 1.04 | S. cerevisiae deletion strains, locus YPL078C, strain atp4, active compounds read low 0.988 | S. cerevisiae deletion strains, locus YPL106C, strain sse1, active compounds read low 0.97 | S. cerevisiae deletion strains, locus YPL240C, strain hsp82, active compounds read low 0.999 | S. cerevisiae deletion strains, locus YPL241C, strain CIN2, active compounds read low 1.01 | S. cerevisiae deletion strains, locus YPR119W, strain clb2, active compounds read low 0.998 | S. cerevisiae deletion strains, locus YPR141C, strain kar3, active compounds read low 0.995 | S. cerevisiae deletion strains, locus YPR163C, strain tif3, active compounds read low 0.986 | S. cerevisiae deletion strains, locus YPR167C, strain met16, active compounds read low 1 | S. cerevisiae deletion strains, strain wtn01, active compounds read low 1.01 | S. cerevisiae strains, strain wild type, active compounds read low 0.999
